Experimental data: PubChem BioAssay AID493004 (Broad Institute, 2010)
Out of some 2,300 compounds screened, fewer than 10 were called active.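 How the source made its calls: active means Signal drops as the depositor expects, and the fitted half-maximal dose is no more than ten times the top valid tested dose; inconclusive means Poor fit, or a flat curve whose signal drops by 30% to 70%; inactive means the rest.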 These entries were drawn from the full list.

Test: Mot1-301 yeast growth enhancement – whole organism, S. cerevisiae, ATP luminescence, cherry-picked samples, SUMO pathway inhibitor project, dose response (AID 493004);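 further: more negative values mean stronger growth rescue toward the control strain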
Conditions: S. cerevisiae Mot1-301 galactose growth, 24 h, -100 = growth of slx-deleted rescue strain; series mostly up to 42 µM

outcome, inactive:
Cc1ccc(CC2CC(=O)N(c3ccc4c(c3)OCCO4)C2=O)cc1 (centres undefined)
O=C(CCc1ccccc1)NNC(=O)c1ccc(Br)cc1
Cc1ccc(N2C(=O)C3N=NN(CC(=O)N4N=C(c5cccc6ccccc56)CC4c4ccccc4)C3C2=O)cc1 (centres undefined)
CC1CCN(Cc2nc3c(c(=O)n(C)c(=O)n3C)n2CCc2ccccc2)CC1
COc1cc(CNCc2ccc3c(c2)OCO3)c([N+](=O)[O-])cc1OC
O=C(Nc1ccccc1N1CCN(c2ccccc2)CC1)c1cccc(F)c1
N#CC(C#N)=CN=c1ccn(Cc2ccc(Cl)cc2Cl)cc1
Cc1cccc(C)c1NC(=O)C(Cl)C(=O)c1ccccc1 (centres undefined)
Cc1cc(C)cc(NC(=O)C2CCCN(S(=O)(=O)c3ccc4[nH]c(=O)ccc4c3)C2)c1 (centres undefined)
Cc1cc(Br)ccc1NC(=O)c1cnc(N2CCN(c3ccccn3)CC2)c2ccccc12
Cc1ccc2c(c1)C(O)(CC(=O)c1cccnc1)C(=O)N2 (centres undefined)
COc1ccc(OCCC(=O)c2ccc(OC)cc2)cc1
CCN(CC)C(=O)CSc1nnc(CNc2ccc(F)cc2)n1Cc1ccco1
O=Cc1ccc(Oc2cccc(C(F)(F)F)c2)nc1
Cc1cc(C)cc(C(=O)NC(CC(N)=O)c2ccc(N3CCC(N4CCCCC4)CC3)c([N+](=O)[O-])c2)c1 (centres undefined)
CCCC(=O)N(CCN1CCOCC1)c1nc2ccc(OCC)cc2s1
CC1=CC(=O)C=CC1(C)C(Cl)(Cl)Cl (centres undefined)
CCc1nc2ccccc2c(C(=O)OC2CCCCC2=O)c1C (centres undefined)
COC(=O)c1cc2occc2n1Cc1nc(-c2ccccc2C)oc1C
CCC(C)[C@H]1COCCS(=O)(=O)N1Cc1ccc(C)cc1 (some centres undefined)
Cc1nc2sc(C(c3ccco3)N3CCOCC3)c(O)n2n1 (centres undefined)
COc1ccc(S(=O)(=O)N2CCOC2CNC(=O)C(=O)NCc2ccncc2)cc1C (centres undefined)
O=C(NNS(=O)(=O)c1c(F)cc(F)c(Cl)c1F)C12CC3CC(CC(C3)C1)C2
CCn1c(SCC(=O)N/N=C/c2ccccc2OCC(=O)O)nnc1-c1ccc(C(C)(C)C)cc1
C=C(Cl)COC(=O)C1C2C=CC(C2)C1C(=O)O (centres undefined)
CCOc1ccc(N(CC)S(=O)(=O)c2cccc3nsnc23)cc1
CCC(CC)C(=O)Nc1ccc(S(=O)(=O)Nc2nccs2)cc1
O=c1c2c(ncn1Cc1ccccc1)nc1n2CCC1
Cc1ccc(S(=O)(=O)CCC(=O)OCC(=O)N(C)C2CCS(=O)(=O)C2)cc1 (centres undefined)
